# Laboratory results from article PMC4336329 (PLoS ONE, 2015).
# Hit rate of the full screen: of about 310,000 compounds, about 14,000 (4.5%) showed an effect of 50% or more. The effect is printed as a negative number. What follows is part of a selection rich in strong results, with near analogues and random picks from the rest.
# Target: human ether-à-go-go-related gene (hERG) potassium channel (human, UniProt Q12809)
# Experiment: primary screen, population patch clamp on CHO cells stably expressing hERG; higher = less effect of the substance
# 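Also: peak tail current of the secondary pulse compared with the same well before compound.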
# human ether-à-go-go-related gene (hERG) potassium channel, sequence (Q12809 whole entry, looked up): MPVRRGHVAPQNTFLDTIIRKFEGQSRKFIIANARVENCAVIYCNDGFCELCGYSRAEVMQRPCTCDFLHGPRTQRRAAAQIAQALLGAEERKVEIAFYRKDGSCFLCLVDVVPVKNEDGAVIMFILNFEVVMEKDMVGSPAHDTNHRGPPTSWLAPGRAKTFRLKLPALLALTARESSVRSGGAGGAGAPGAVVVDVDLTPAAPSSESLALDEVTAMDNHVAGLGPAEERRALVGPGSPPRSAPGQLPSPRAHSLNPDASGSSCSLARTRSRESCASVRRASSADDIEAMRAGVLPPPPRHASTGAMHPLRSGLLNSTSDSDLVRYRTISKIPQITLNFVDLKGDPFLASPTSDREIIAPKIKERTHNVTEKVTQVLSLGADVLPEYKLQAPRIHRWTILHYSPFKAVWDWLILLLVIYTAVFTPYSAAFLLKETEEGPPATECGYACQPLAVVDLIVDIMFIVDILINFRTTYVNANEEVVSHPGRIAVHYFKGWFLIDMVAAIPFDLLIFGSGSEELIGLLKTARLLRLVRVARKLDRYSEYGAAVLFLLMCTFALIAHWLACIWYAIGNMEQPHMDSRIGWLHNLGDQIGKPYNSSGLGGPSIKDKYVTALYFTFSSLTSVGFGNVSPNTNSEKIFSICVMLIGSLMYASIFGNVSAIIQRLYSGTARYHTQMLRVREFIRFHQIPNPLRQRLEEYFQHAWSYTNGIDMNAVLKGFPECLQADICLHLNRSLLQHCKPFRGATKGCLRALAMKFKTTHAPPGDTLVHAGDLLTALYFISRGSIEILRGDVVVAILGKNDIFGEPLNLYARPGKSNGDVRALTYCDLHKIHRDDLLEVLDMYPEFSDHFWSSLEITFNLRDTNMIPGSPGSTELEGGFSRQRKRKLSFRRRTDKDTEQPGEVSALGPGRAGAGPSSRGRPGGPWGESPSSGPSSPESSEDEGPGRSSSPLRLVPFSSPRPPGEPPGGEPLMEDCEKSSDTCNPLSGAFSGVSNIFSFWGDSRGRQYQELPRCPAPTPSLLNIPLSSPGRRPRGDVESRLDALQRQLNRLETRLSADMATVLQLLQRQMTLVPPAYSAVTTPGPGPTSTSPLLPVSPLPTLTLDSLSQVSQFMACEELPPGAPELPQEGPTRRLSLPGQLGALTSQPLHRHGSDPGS
row,SMILES,"hERG current change (%, negative = inhibition) at 10uM [%]"
1,O=C1C=C(O)C(n2cncn2)C(c2ccc3c(c2)OCO3)C1 (stereo not drawn),17.1
2,O=C(NCCN1CCOCC1)/C(=C\c1ccccc1Cl)NC(=O)c1ccccc1,-16.2
3,COc1ccc(/C=N/NC(=O)c2nnn(-c3nonc3N)c2-c2cccs2)c(OC)c1,13.1
4,Cc1ccsc1CN(C(=O)c1ccccc1)C1CCS(=O)(=O)C1 (stereo not drawn),2.16
5,O=C(Nc1cccc(-c2cccc(Cl)c2)c1)C1CCN(C2CCC2)CC1,-73.7
6,CCOC(=O)c1cnc2c(C)c(Cl)ccc2c1N1CCN(CC)CC1.Cl,-29.5
7,COc1cc(OC)c(OC)cc1CCC(C)NC(=O)Cc1ccccc1 (stereo not drawn),5.68
8,O=C(O)C(=O)O.O=S(=O)(c1ccc(Cl)cc1)N1CCC(N2CCOCC2)CC1,-11.5
9,CN1CCN(c2ccccc2NC(=O)c2ccc([N+](=O)[O-])o2)CC1,-69.6
10,COc1ccc(C2(c3ccc(OC(C)=O)cc3OC(C)=O)CC(c3ccccc3)NC(=S)N2)cc1 (stereo not drawn),-50.2
11,COc1ccc(-c2ocnc2C(=O)NCc2nn(-c3ccccc3)nc2C)cc1,5.05
12,c1ccc2oc(C3=NNC(=NC4CC4)SC3)cc2c1,-58.5
13,O=C(Cc1cscn1)c1ccc(O)cc1O,-9.71
14,c1ccc(Nc2nc(N3CCCC3)nc(N3CCCC3)n2)cc1,13.1
15,CC(C)(C)c1ccc(C(=O)NNC(=O)CCc2ccccc2)cc1,7.16
16,CC(C)n1cc(CN2CCC(C(=O)Nc3cccc(-c4cccc(Cl)c4)c3)CC2)cn1,-85.1
17,Cl.ClC(CCN1CCN(Cc2ccccc2)CC1)c1ccccc1 (stereo not drawn),-20.6
18,OC(C#CCN1CCCCC1)(c1ccccc1)c1ccccc1,-24.6
19,NNC(=O)CN1C(CN2CCOCC2)=Nc2ccc(Br)cc2C1c1ccccc1 (stereo not drawn),-48.9
20,CC1CC(C)CN(CC(O)COCc2ccccc2F)C1.Cl (stereo not drawn),-23.4
21,O=C(CCc1nnc(CCc2ccccc2)o1)N1CCCCC1CCn1cccn1 (stereo not drawn),-51.1
22,O=C(Nc1cc(Cl)cc(Cl)c1)c1cccc(OC(F)F)c1,-2.79
23,Cc1ccc(C)c(NS(=O)(=O)c2ccc(NC(=O)CSc3ccc(Cl)cc3)cc2)c1,17.8
24,CC(=O)Nc1ccc(Nc2nnc(-c3ccc(O)cc3)c3ccccc23)cc1,10.2

row,SMILES,"hERG current change (%, negative = inhibition) at 10uM [%]"
1,COc1ccc(CCNC(=O)c2ccc3ccccc3n2)cc1,-5.65
2,CCOC(=O)C1CCN(C(=O)CNC(=O)c2nn(-c3ccc(OC)c(Cl)c3)c(=O)c3ccccc23)CC1,-55
3,CCN(C(=O)CSc1ccc2ccccc2n1)C1CCS(=O)(=O)C1 (stereo not drawn),-7.61
4,CCOC(=O)Cc1ccc(NC(=O)c2ccccc2Br)cc1,-7.9
5,Cn1c(=O)n(CCCOc2ccc(Cl)cc2)c2ccccc21,-13.7
6,O=C(Nc1ncc(Br)s1)C1CCCN1S(=O)(=O)c1cccc2cccnc12 (stereo not drawn),-3.36
7,O=C(Nc1cccc([N+](=O)[O-])c1)C1CC(=O)N(Cc2ccccc2)C1 (stereo not drawn),-53.2
8,COC(=O)c1nc(N)sc1-c1ccc(OC)cc1,10.3
9,Cc1cc(C(=O)NC2CCCN(Cc3ccc(Cl)cc3)C2)n(C)n1 (stereo not drawn),-16
10,O=C(COc1ccc([N+](=O)[O-])cc1)NCCc1nc2ccccc2[nH]1,-56.7
11,Cc1oc(C2CC2)cc1C(=O)O,-9.52
12,O=C(Nc1ccc2c(c1)CCC2)c1ccccc1,9.66
13,CCCCCNCC(=O)Nc1cc(C(F)(F)F)ccc1OCCOC,-34.2
14,COC(=O)c1[nH]c2ccccc2c1NC(=O)CN1CCCCCC1,-21.5
15,C=CCn1c(Cc2csc(N)n2)nnc1SCC(=O)OCC,-0.614
16,CCN(CC(=O)NCc1ccc(Cl)cc1)C(=O)c1cc(S(=O)(=O)NCc2ccccc2)ccc1C,-25.6
17,COc1ccc(N2CCN(C(=O)C3CCCN(S(=O)(=O)c4c(C)noc4C)C3)CC2)cc1 (stereo not drawn),-59.9
18,Cc1ccc(SC2=C(C(=O)O)CCCC2)cc1,4.25
19,O=C(CSc1nc2ccccc2n1Cc1ccccc1)N/N=C/c1ccccc1C(=O)O,-0.979
20,O=C(NCCCN1CCCCC1)c1ccc(CS(=O)c2ccc(F)cc2)o1 (stereo not drawn),-0.35
21,N=c1c(S(=O)(=O)c2ccc(Cl)cc2)cc2c(=O)n3ccccc3nc2n1CC1CCCO1 (stereo not drawn),-13.3
22,COc1ccc(S(=O)(=O)N2CCC(C(=O)NCCC3=CCCCC3)CC2)cc1C,-56.2
23,O=C(OCC(=O)c1cccs1)C1=COCCO1,19.7
24,COc1ccc(C(CC(=O)Nc2ccc(F)cc2)c2ccccc2)cc1 (stereo not drawn),9.13

row,SMILES,"hERG current change (%, negative = inhibition) at 10uM [%]"
1,O=C(CN1CCOCC1)N/N=C/c1ccccc1,-14.4
2,O=C(NCCN1CCOCC1)c1cccc(NS(=O)(=O)c2ccc(Br)cc2)c1,-34.3
3,O=C(N/N=C/c1ccc([N+](=O)[O-])s1)c1cccnc1,5.77
4,Cc1cc(C)cc(-c2nnc(SCc3ccc(C(=O)O)cc3)o2)c1,-74
5,CCC(=O)N1CCc2cc(S(=O)(=O)CCC(=O)NCc3ccc4c(c3)OCO4)ccc21,0.659
6,Cc1ccc(S(=O)(=O)N2CCC(CN3C(=O)c4cccc5cccc(c45)C3=O)CC2)cc1,11.3
7,CC(C)c1ccc(/C=C(\NC(=O)c2ccccc2)C(=O)NCCN2CCOCC2)cc1,-61
8,CC(C)C(=O)Nc1nnc(Cc2c[nH]c3ccccc23)s1,28
9,CCN(CC)CCNc1nc2c(c(=O)[nH]c(=O)n2C)n1CC(O)COc1ccc(Cl)cc1Cl (stereo not drawn),-70.2
10,CN1CCCN(C(=O)c2ccc(Cl)cc2)CC1,5.68
11,Cc1cc(C)c(OC2(c3ccccc3)OC(=O)c3ccccc32)c(C)c1 (stereo not drawn),-5.57
12,O=C(c1cccnc1)N1CCC(Oc2ccc(C(=O)N3CCCC(O)C3)cc2)CC1 (stereo not drawn),-0.912
13,O=C(Nc1ccc(F)cc1F)c1sccc1SCc1cccc(C(F)(F)F)c1,-4.52
14,CC(CCc1ccc(O)cc1)NCCC(c1ccccc1)c1ccccc1 (stereo not drawn),-76.1
15,CCOC(=O)c1c(NC(=O)C[n+]2ccc(Cc3ccccc3)cc2)sc(C)c1C.[Cl-],-43.5
16,O=C(N/N=C\c1ccco1)Nc1cccc(Cl)c1,-5.83
17,CC(=O)N1CCN(C(=O)c2ccc(Oc3ccccc3)cc2)CC1,19.1
18,CCOn1c(=O)c(-c2ccc(Br)cc2)[n+]([O-])c2ccccc21,13.6
19,O=C(Cc1cccc2ccccc12)NCC1CCCO1 (stereo not drawn),-5.85
20,CCOc1ncccc1C(=O)NCCCSc1ccccc1,-35.9
21,CC1CCN(C(=S)SCc2nc(N)nc(Nc3ccccc3)n2)CC1,-2.72
22,CCCc1cc(=O)oc2cc(OCC(=O)N3CCN(C(=O)C4COc5ccccc5O4)CC3)ccc12 (stereo not drawn),-65.9
23,COCC(C)N1CCC(n2nccc2NC(=O)c2ccccc2Cl)CC1 (stereo not drawn),-47.9
24,CCOC(=O)c1c(NC(=O)c2cccs2)sc2c1CCCC2,15.6

row,SMILES,"hERG current change (%, negative = inhibition) at 10uM [%]"
1,O=C(NCc1ccccc1Cl)C1CCN(c2cnccn2)CC1,-4.12
2,CSc1ccc(NC(=O)CC(C)=O)cc1,-21.3
3,Cc1cc(C)n(-c2ccc(C(=O)Nc3cccc([N+](=O)[O-])c3)cc2)n1,40.2
4,COc1cc2c(C(=O)N3CCN(C)CC3)c(CSc3ccccc3)n(C)c2cc1Br,-74
5,O=C(Cn1cnc2ccccc2c1=O)NC1CCCc2ccccc21 (stereo not drawn),6.08
6,N#CC(=C1SC=CS1)c1nc(-c2ccccc2)cs1,9.47
7,Nc1nonc1-n1nnc(C(=O)N/N=C/c2cccc(Cl)c2)c1-c1cccs1,3.81
8,O=C(Nc1ccccc1)Nc1ccccc1-n1ccnc1,-18.2
9,Cc1cccc(CNc2ccc(C(CC(N)=O)NC(=O)c3cccc(Br)c3)cc2[N+](=O)[O-])c1 (stereo not drawn),-19.8
10,COc1ccc(-c2nn(CCC(=O)O)cc2/C=C/C(=O)O)cc1[N+](=O)[O-],5.53
11,O=C(c1ccc(OC2CCN(Cc3ccc(C(F)(F)F)cc3)CC2)cc1)N1CCCCC1,-57.2
12,COc1ccc(CCn2c(O)c(C=Nc3ccccc3F)c(=O)[nH]c2=O)cc1OC,20.3
13,CCCCCCS(=O)[C@H]1CS(=O)(=O)C[C@@H]1S(=O)CCCCCC (stereo partly drawn),-66.7
14,O=C(CCc1nnc(C2CCCCC2)o1)N1CCCCC1CCn1cccn1 (stereo not drawn),3.65
15,Cc1c(Cl)cccc1NC(=S)N(Cc1ccco1)C(C)c1ccccn1 (stereo not drawn),-11
16,O=[N+]([O-])c1ccc(N2CCN(C(=S)Nc3ccc(F)cc3)CC2)cc1,-44.4
17,CCc1ccccc1NC(=S)NC1CC2CCC(C1)N2Cc1ccc(F)cc1 (stereo not drawn),-42
18,CC(=O)Nc1ccc(C(=O)OCC(=O)NCc2ccccc2)cc1,11.9
19,CCCN(CCC)CCCNC(=O)C1CCC(CNS(=O)(=O)c2cccc3nsnc23)CC1 (stereo not drawn),-10.1
20,COc1ccc(C(=O)C2CCCN(C/C=C/c3ccccc3OC)C2)c(OC)c1 (stereo not drawn),-77.5
21,CCN1C(=O)/C(=C\c2cccs2)C(C(=O)OC)=C1C,5.41
